Experimental data from PubChem BioAssay (NCI).
This is part of a sample that, as a whole, favours compounds with a hit. Of some 79,000 tested, about 15% had one in any assay. Values without a mark were called inactive. The source made the active and inactive calls. Cut-off read from the data, not from the text of the source: active = growth inhibition above about 70%; inactive = the rest.

Tests used:
[1] = NCI Yeast Anticancer Drug Screen. Data for the rad50 strain (AID 155);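 note: 0% = growth of vehicle-only cultures of the same strain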; details: S. cerevisiae rad50 strain growth inhibition, hits give high values
Method in brief: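 Vehicle-treated cultures provide the reference for the growth inhibition reported for compound-exposed, repair-deficient yeast.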

[2] = NCI Yeast Anticancer Drug Screen. Data for the mec2-1 strain (AID 157); details: S. cerevisiae mec2-1 strain, hits give high values
Method in brief: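 Yeast mec2-1 mutant treated with compound. Readout: growth inhibition vs vehicle controls.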

[3] = NCI Yeast Anticancer Drug Screen. Data for the sgs1 mgt1 strain (AID 161);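 note: 0% = growth of cultures given vehicle only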; details: S. cerevisiae sgs1 mgt1 strain, hits give high values
Method in brief: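 Test agents were incubated with a DNA-repair-mutant yeast strain. Growth was then read and compared against vehicle-treated controls.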

[4] = NCI Yeast Anticancer Drug Screen. Data for the cln2 rad14 strain (AID 165);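 note: 0% = growth equal to vehicle treated cultures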; details: S. cerevisiae cln2 rad14 strain, hits give high values
Method in brief: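 cln2 rad14 yeast strain; compound exposure; growth inhibition read vs vehicle controls.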

[5] = NCI Yeast Anticancer Drug Screen. Data for the bub3 strain (AID 167); details: S. cerevisiae bub3 mutant strain, hits give high values
Method in brief: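 Mutant yeast screening strain plus compound; vehicle-treated cultures serve as the 0% inhibition reference.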

[6] = NCI Yeast Anticancer Drug Screen. Data for the mlh1 rad18 strain (AID 175); details: S. cerevisiae mlh1 rad18 strain growth inhibition, hits give high values
Method in brief: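 Yeast w/ defined DNA-repair lesions; compound exposure; growth vs vehicle controls → % inhibition.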

[7] = at 5.0 µM (retest, dose inferred, filed as 0.5)
[8] = at 50.0 µM (retest, dose inferred, filed as 5.0)

Compound | growth inhibition [1, 7] | growth inhibition [1, 8] | growth inhibition ([1]; at 50.0 µM) | growth inhibition [2, 7] | growth inhibition [2, 8] | growth inhibition ([2]; at 50.0 µM) | growth inhibition [3, 7] | growth inhibition [3, 8] | growth inhibition ([3]; at 50.0 µM) | growth inhibition [4, 7] | growth inhibition [4, 8] | growth inhibition ([4]; at 50.0 µM) | growth inhibition [5, 7] | growth inhibition [5, 8] | growth inhibition ([5]; at 50.0 µM) | growth inhibition [6, 7] | growth inhibition [6, 8] | growth inhibition ([6]; at 50.0 µM)
CC1(C)OC2COC3(CNO)OC(C)(C)OC3C2O1 (stereo not given) | 0% | -4% | 22.5% | -1% | 1% | 32.6% | -7% | -2% | 83.1% (active) | -5% | 8% | 25.1% | 3% | 5% | 63.9% | -10% | -2% | 69.7%
O/N=C(/Cc1nc2cc(Cl)c(Cl)cc2nc1C/C(=N/O)c1ccncc1)c1ccncc1 | 5% | 65% | 82.2% (active) | 11% | 77% (active) | 87.6% (active) | 4% | 55% | 79% (active) | 6% | 68% | 84.5% (active) | 5% | 77% (active) | 74% (active) | 1% | 47% | 89.5% (active)
Cc1cc(=Nc2ccc3c(c2)c(N)cc(C)[n+]3C)nc(N)n1C | 84% (active) | 88% (active) | 97.1% (active) | 78% (active) | 95% (active) | 92.5% (active) | 78% (active) | 61% | 95.2% (active) | 83% (active) | 85% (active) | 91.9% (active) | 75% (active) | 87% (active) | 89.1% (active) | 83% (active) | 90% (active) | 97.5% (active)
Cc1ccc(O)c(N=Nc2ccc(Cl)cc2)c1 | 0% | 2% | -3.95% | 4% | -2% | -1.95% | -3% | 17% | -20.8% | 1% | -8% | 7.2% | 1% | -8% | 4.4% | -3% | -1% | -23.2%
CN(C)c1ccc(C=Nc2cncc3ccccc23)cc1 | 0% | -11% | -55.6% | 5% | -9% | -18.6% | -3% | 10% | -12.8% | -20% | -6% | -39.5% | 3% | 4% | -6.05% | 7% | 4% | -7.35%
CC(C)(C)c1ccc(-c2nc3ccccc3c(=O)o2)cc1 | -3% | 20% | 55.7% | -1% | 41% | 53.1% | 14% | 74% (active) | 87.2% (active) | -2% | 40% | 61% | -1% | 86% (active) | 89.8% (active) | -3% | 55% | 85% (active)
Cc1ccc(NC(=O)Oc2ccc(OC(=O)Cc3ccccc3)cc2)cc1NC(=O)Oc1ccc(OC(=O)Cc2ccccc2)cc1 | 10% | 97% (active) | 99.2% (active) | 43% | 94% (active) | 99.4% (active) | 2% | 89% (active) | 99.2% (active) | 10% | 93% (active) | 98.2% (active) | 15% | 98% (active) | 99% (active) | 2% | 98% (active) | 99.1% (active)
CC(C)N=C(NC(C)C)SCCCCCCSC(=NC(C)C)NC(C)C | 2% | -2% | 12.3% | -1% | 1% | -17.2% | -7% | 1% | 2.4% | -6% | -1% | 76.2% (active) | 3% | -2% | -16.2% | -1% | -5% | 6.9%
CCCC[NH-].CCCC[NH-].[I][Pt+2][I] | 30% | 67% | 29.2% | 22% | 49% | 15% | 48% | 70% (active) | 60.6% | 53% | 57% | 15.2% | 56% | 68% | 49.4% | 20% | 62% | 41.4%
Nc1ncnc2c1c(-c1ccccc1)cn2-c1ccc(I)cc1 | 54% | -2% | 33.4% | 23% | 0% | 75.2% (active) | 65% | -3% | 41.1% | 24% | -2% | 94.2% (active) | 32% | 0% | 97.3% (active) | 26% | -2% | 47.9%
O=C(C[n+]1ccccc1)N=N/C(C(=O)Nc1c(Cl)c(O)c2ccccc2c1O)=C1/C(=O)Oc2cc(O)ccc2C1=O | 15% | 98% (active) | 97.3% (active) | 23% | 98% (active) | 95.8% (active) | 19% | 98% (active) | 93% (active) | -15% | 96% (active) | 68.5% | 24% | 98% (active) | 90.8% (active) | 27% | 97% (active) | 94.6% (active)
COc1ccc(C(CN2CCOCC2)C(C)=O)cc1OC (stereo not given) | 7% | 81% (active) | 72.4% (active) | 12% | 93% (active) | 70.1% (active) | 13% | 85% (active) | 88.5% (active) | 7% | 40% | 23.6% | 10% | 92% (active) | 69.7% | 5% | 93% (active) | 87.2% (active)
Oc1ccc(SCc2cc(O)ccc2O)cc1 | 9% | 93% (active) | 86% (active) | 8% | 73% (active) | 91.2% (active) | -17% | 48% | 84.5% (active) | -13% | 69% | 66% | -26% | 73% (active) | 86.7% (active) | 10% | 86% (active) | 82.1% (active)
O=S(=O)(Nc1ccccc1Cl)c1ccccc1 | 19% | 80% (active) | 74.8% (active) | 1% | 88% (active) | 81.7% (active) | 4% | 91% (active) | 78.7% (active) | 24% | 81% (active) | 73.1% (active) | -32% | 90% (active) | 81.1% (active) | -2% | 84% (active) | 69.2%
CC(O)c1cc(-c2ccc(Cl)cc2)nc2ccccc12 (stereo not given) | 12% | 97% (active) | 97.8% (active) | 4% | 98% (active) | 97.2% (active) | 6% | 98% (active) | 98% (active) | 14% | 98% (active) | 97.2% (active) | 1% | 98% (active) | 97.8% (active) | -1% | 97% (active) | 96.5% (active)
COc1cc(Br)c(CC(NC=O)c2ccc3c(c2)OCO3)cc1OC (stereo not given) | -4% | 81% (active) | 62.5% | -3% | 74% (active) | 66.3% | -5% | 95% (active) | 36.5% | 4% | 95% (active) | 57.4% | 3% | 98% (active) | 96.3% (active) | -1% | 81% (active) | 56.5%
CCCCCCC[n+]1ccc(C(=O)c2ccccc2)cc1 | 99% (active) | 99% (active) | 99.4% (active) | 100% (active) | 99% (active) | 94.3% (active) | 100% (active) | 100% (active) | 99.5% (active) | 99% (active) | 100% (active) | 80.2% (active) | 99% (active) | 99% (active) | 99.3% (active) | 99% (active) | 99% (active) | 99.5% (active)
CC(Cc1ccccc1)N1C(=O)C=CC1=O (stereo not given) | 45% | 98% (active) | 91.8% (active) | 92% (active) | 99% (active) | 93.5% (active) | 20% | 50% | 93.8% (active) | 77% (active) | 98% (active) | 91.5% (active) | 76% (active) | 99% (active) | 92.2% (active) | 47% | 98% (active) | 91.8% (active)
CC(C)OC(=O)c1ccc(CCC2=CC(=O)C=CC2=O)cc1 | 34% | 89% (active) | 81.1% (active) | 53% | 99% (active) | 77.2% (active) | 86% (active) | 94% (active) | 87.3% (active) | 76% (active) | 91% (active) | 61.7% | 92% (active) | 95% (active) | 87.4% (active) | 66% | 98% (active) | 79.2% (active)
c1ccc(SSc2ccccn2)nc1 | 17% | 99% (active) | 96.5% (active) | 69% | 99% (active) | 99.7% (active) | 49% | 99% (active) | 53.1% | 0% | 99% (active) | 99.5% (active) | 50% | 99% (active) | 99.5% (active) | 62% | 99% (active) | 99.5% (active)
